Records with an inconclusive call do not appear. Some structures have more than one record in an assay (separate samples or runs), and their calls can disagree. The source made the active and inactive calls. Calls follow the shape of the dose curve; as a rule, active = well fitted activation curve with a large enough effect in the repeat runs; inconclusive = weak or mixed curves; inactive = flat fitted curve, though single readings scatter.
% is scaled to controls: 0 for no effect and ±100 for the full control effect; potency is read from the fitted curve at half-maximal effect.

This assay in a line: A CellTox Green Cytotoxicity Assay to monitor cytotoxicity in HEK293 cells - 40 hour (AID 1224871). Also: nearly all actives have a fitted effect of over 45% in size. Particulars: CellTox Green fluorescence; series mostly up to 76.8 µM; cytotoxicity increase: at the top concentration. The source says: National Center for Advancing Translational Sciences [NCATS]
NIH Chemical Genomics Center [NCGC]
U.S. Environmental Protection Agency [EPA]
National Institutes of Environmental Health Sciences [NIEHS]
National Toxicology Program [NTP]
Cell-based models are critical for drug discovery. Determining the natural cytotoxic effects resulting from test compounds is an essential research activity. A CellTox Green Cytotoxicity Assay to monitor cytotoxicity in real time of continues cell culture during 40 hours of the compound treatment was used to screen Tox21 10K library compounds in Hek293 cells. CellTox Green Cytotoxicity Assay is a nonlytic, homogeneous, biofluorescent method to measure cytotoxicity in cell culture after experimental manipulation. The assay system uses a proprietary asymmetric cyanine dye that is excluded from viable cells but preferentially stains the dead cell's DNA. […] Viable cells produce no appreciable increases in fluorescence. Therefore, the fluorescence signal produced by the binding interaction with dead cell DNA is proportional to cytotoxicity.
The mixture of Hek293 cell suspension and reagents were dispensed at 600cells/6 ul/well in 1536-well tissue culture treated black solid bottom plates using a Multidrop dispenser. After the assay plates were incubated at a 37 C/5% CO2 incubator for 5 hours, 23 nL of compounds dissolved in DMSO, positive and negative controls was transferred to the assay plate by a pintool work station. The plates were incubated at 37 C for 40 hours. The fluorescence intensity were measured at 0h, 8h, 16h, 24h, 32h and 40h time points using ViewLux plate reader during compound treatment.
As for `CCCCS(=O)(=O)Cl`, the “cytotoxicity increase” value was -1.76% (inactive).
As for `ClC1=C(Cl)C2(Cl)C(CBr)CC1(Cl)C2(Cl)Cl` (stereo not given), the Potency is 54.9 µM (active) and inactive.
`O=C(Cl)C(Cl)Cl`: the “cytotoxicity increase” value was -7.25% (inactive).
On to `CCC1(c2ccccc2)CCC(=O)NC1=O` (stereo not given), for which the “cytotoxicity increase” value is -10.6% [at 35.3 µM] (inactive).
Turning to `N#CC(Br)(Br)C(N)=O`, the “cytotoxicity increase” value is -10.5% (inactive).
Turning to `CCC(C)(C#N)N=NC(C)(C#N)CC` (stereo not given), the “cytotoxicity increase” value is -2.63% (inactive).
The same measure, in the same setting: the value for `CCOC(=O)c1ncn2c1CN(C)C(=O)c1c(I)cccc1-2` was -2.79% [at 35.3 µM] (inactive); that for `COc1ccc2c(C(=O)c3ccc(Cl)cc3)c(C)n(CC(=O)O)c2c1` was -2.29% [at 35.3 µM] (inactive).
Regarding `Oc1ccc(Cc2ccc(O)cc2)cc1`, the “cytotoxicity increase” value was -0.541% (inactive).
Turning to `CCCOC(=O)Cc1ccc(OCC(=O)N(CC)CC)c(OC)c1`, the “cytotoxicity increase” value was -9.42% [at 35.3 µM] (inactive).
On to `ClCCCCl`, for which the “cytotoxicity increase” value was -10.2% (inactive).
On the same count and under the same terms, the value for `CCC(CC)(CNC(=O)CCCO)c1cccc(OC)c1` was -0.791% [at 35.3 µM] (inactive); that for `C(COCC1CO1)OCC1CO1` (stereo not given) was 11.9% (inactive).
Take `CN(C)C1CCCCC1`: the “cytotoxicity increase” value was 28.7% (inactive).
With `NCC1(CC(=O)O)CCCCC1`, the “cytotoxicity increase” value is 6.87% [at 35.3 µM] (inactive).
The same measure, in the same setting: the value for `CC1N=C(N)OC1c1ccccc1` (stereo not given) was -24.1% (inactive); that for `O=[N+]([O-])c1cccc(CCl)c1` was 9.26% (inactive); that for `CCN[C@@H](C)Cc1ccccc1` was -20.7% (inactive).
In the case of `CC(C)(C)C(=O)Cl`, the “cytotoxicity increase” value is -13.7% (inactive).
Still for that read-out and setting: with `CCSC(=O)Cl` the figure was -7.86% (inactive); with `CC(=NC#N)N(C)Cc1ccc(Cl)nc1`, -9.87% (inactive); with `CNC(=O)NC(O)C(Cl)(Cl)Cl` (stereo not given), -11.9% [at 35.3 µM] (inactive).
`C=CC=O`: the “cytotoxicity increase” value is 1.99% (inactive).
On to `BrCC1CO1` (stereo not given), for which the “cytotoxicity increase” value was 1.83% (inactive).
In the case of `CN(C)C(=O)Oc1cc(OC(=O)N(C)C)cc(C(O)CNC(C)(C)C)c1` (stereo not given), the “cytotoxicity increase” value is -48.7% [at 35.3 µM] (inactive).
Turning to `COc1cccc([C@@]2(O)CCCC[C@@H]2CN(C)C)c1`, the “cytotoxicity increase” value was 0.528% [at 35.3 µM] (inactive).
On to `O=C(O)C(Cl)Br` (stereo not given), for which the “cytotoxicity increase” value was -5.2% (inactive).
Consider `CCOC(=O)CC(SP(=S)(OC)OC)C(=O)OCC` (stereo not given), for which the “cytotoxicity increase” value was -11.3% [at 35.3 µM] (inactive).
`COC1=CC(=O)O[C@@H](/C=C/c2ccccc2)C1`: the “cytotoxicity increase” value was -3.59% (inactive).
Regarding `Nc1c(Cl)c(F)nc(OCC(=O)O)c1Cl`, the “cytotoxicity increase” value is 1.43% (inactive).
With `NNC(N)=O`, the “cytotoxicity increase” value is -0.781% (inactive).
Take `CCc1ccc(C2CCNCC2)cc1`: the “cytotoxicity increase” value is 2.05% [at 35.3 µM] (inactive).
Turning to `Cc1ccc(Cl)c(O)c1`, the “cytotoxicity increase” value was -27.2% [at 35.3 µM] (inactive).
For the compound `CCC1(CC)C(=O)C=CNC1=O`, the “cytotoxicity increase” value is -23.4% [at 35.3 µM] (inactive).
As for `CCC1(c2cccc(O)c2)CCCCN(C)C1` (stereo not given), the “cytotoxicity increase” value is 8.61% [at 35.3 µM] (inactive).
On the same count and under the same terms, the value for `N[C@@H](Cc1ccc(Oc2cc(I)c(O)c(I)c2)c(I)c1)C(=O)O` was -24% [at 35.3 µM] (inactive).
Regarding `O=C(NC(O)C(Cl)(Cl)Cl)NC(O)C(Cl)(Cl)Cl` (stereo not given), the “cytotoxicity increase” value is 0.796% [at 35.3 µM] (inactive).
Regarding `CC#Cc1cc(C)nc(Nc2ccccc2)n1`, the “cytotoxicity increase” value was -0.186% (inactive).
On the same count and under the same terms, the value for `COc1cccc(C=O)c1` was -5.89% (inactive).
As to `CC(C)(C)C(=O)C(Cl)Cl`, the “cytotoxicity increase” value is -8.8% (inactive).

The record behind these values is PubChem BioAssay (Tox21).
